In PubChem BioAssay AID435005 (Broad Institute, 2010):
“And” between values parts separate entries of the source, which are not always exact repeats. Equal entries are not always repeated. The whole screen tested about 300,000 compounds, of which about 2,400 (0.8%) were called active.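 The calls were made as follows: active = Every replicate reaches about 75%, or at least half do and their mean reaches it too (limit read from the data); inconclusive = At least half of replicates reach the limit but their mean does not; inactive = Under half of replicates reach the limit.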 The entries come from a sample that favours actives as a whole. A structure can be active in one record and inactive in another.

Experiment: inhibitors of cytokine-induced beta cell apoptosis, primary screen, luminescence (AID 435005);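 also: 0% = cytokine-treated negative control wells and 100% = positive control rescue; higher means more ATP so stronger rescue from cytokine killing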
Details: INS-1E cytokine-induced death, ATP luminescence, 48 h; stronger effect = higher value; percent of positive-control rescue, neutral wells zero; concentration not given here
For `COc1ccc(CNc2nc(NCc3ccc(OC)cc3)c3ncn(C4CCCC4)c3n2)cc1`, the protection from apoptosis was -10.2% (inactive).
For `C#CCOCCOCCOCCNc1nc(N2CCN(C(=O)[C@H](CCC(=O)O)n3cc(CN)nn3)CC2)nc(N2CCN(C(=O)[C@H](CCC(=O)O)n3cc(CN)nn3)CC2)n1`, the protection from apoptosis was -5.06% (inactive).
With `O=C(N/N=C/c1ccc(OC(=O)c2ccccc2Cl)cc1)c1ccc(O)cc1` the protection from apoptosis was -1.66% (inactive).
In the case of `COc1ccccc1/C=N\Nc1cc(C)nc(-n2nc(C)cc2C)n1`, the protection from apoptosis is reported as 85.5% (active).
In the case of `CN(c1ccccc1)S(=O)(=O)c1cc(C(=O)N2CCN(c3ncccn3)CC2)ccc1Cl`, the protection from apoptosis is reported as -2.6% (inactive).
With `COc1ccc(NC(=O)CN(C)C(=O)c2cc(C3CC3)nn2-c2ccccc2)cc1` the protection from apoptosis was -6.53% (inactive).
In the case of `COc1ccc(N2CCN(C(C)=C3C(=O)c4ccccc4C3=O)CC2)cc1`, the protection from apoptosis is reported as -2.02% (inactive).
With `Cc1ccc(C(=O)C[n+]2cc(-c3ccccc3)n3c2CCCCC3)cc1` the protection from apoptosis was 80.4% (active) and 69.5% (inactive).
With `C#CCOCCOCCOCCNc1nc(N2CCN(C(=O)[C@H](CCCN=C(N)N)n3cc(C(N)[C@@H](C)CC)nn3)CC2)nc(N2CCN(C(=O)[C@H](CO)n3cc([C@@H](N)C(C)C)nn3)CC2)n1` (some centres not stated) the protection from apoptosis was -10.4% (inactive).
In the case of `COC(=O)[C@]1(Cc2ccccc2)N[C@H](CN(C)S(=O)(=O)c2ccc(F)cc2)[C@@H]2C(=O)N(Cc3ccccc3)C(=O)[C@@H]21`, the protection from apoptosis is reported as 10.3% (inactive).
For `CCOc1ccc(-n2c(O)c(/C=N/c3ccnn3Cc3ccncc3)c3ccccc3c2=O)cc1`, the protection from apoptosis was -6.16% (inactive).
For `CCn1c(=N)n(CC(=O)c2cccc(OC)c2)c2ccccc21`, the protection from apoptosis was -5.87% (inactive).
In the case of `Cc1ccc(-c2csc(NC(=O)C3=COCCO3)n2)cc1C`, the protection from apoptosis is reported as 98.3% (active).
With `C=CCC[C@H](Cc1ccc(F)cc1)C(=O)OC[C@@H](NC(=O)[C@@H](CC=C)CC(=O)N[C@H](CO)Cc1ccccc1)C(C)(C)C` the protection from apoptosis was 5.28% (inactive).
For `CC(=O)N1CCCc2cc(S(=O)(=O)N3CCCC(C(=O)N4CCN(c5cccc(Cl)c5)CC4)C3)ccc21` (configuration not stated), the protection from apoptosis was 89.9% (active).
For `Cc1ccc(C(=O)Nc2ccn(C)n2)cc1`, the protection from apoptosis was -7% (inactive).
In the case of `O=C(COC(=O)c1cccnc1Cl)NC12CC3CC(CC(C3)C1)C2`, the protection from apoptosis is reported as -1.6% (inactive).
For `CCC(=O)OCCNc1nc(-c2ccccc2)nc2ccccc12`, the protection from apoptosis was 0.204% (inactive).
With `O=C(N/N=C/c1ccoc1)c1ccc(Cl)cc1Cl` the protection from apoptosis was -6.52% (inactive).
For `CCS(=O)(=O)c1ccc2oc(SCC(=O)N3c4ccccc4CC3C)nc2c1` (configuration not stated), the protection from apoptosis was -3.73% (inactive).
With `COc1ccccc1/C=N/Nc1nc(C)c(C(C)=O)s1` the protection from apoptosis was 1.33% (inactive).
In the case of `O=C(COC(=O)C1CCCO1)Nc1nc(-c2ccc(F)cc2)cs1` (configuration not stated), the protection from apoptosis is reported as 0.639% (inactive).
With `O=C(COc1ccc([N+](=O)[O-])cc1Cl)Nc1ccc2[nH]c(=O)[nH]c2c1` the protection from apoptosis was -0.613% (inactive).
In the case of `CCCCCCCCn1c2c(c(=N)c3c1CCC3)CCCC2`, the protection from apoptosis is reported as 99.8% (active).
For `COc1ccc(C2CC(c3ccc(Cl)cc3Cl)Nc3nc(N)nn32)cc1OC` (configuration not stated), the protection from apoptosis was -0.0368% (inactive).
For `CC1O[C@@H](OC2C(O)C(C)O[C@H](OC(=O)[C@]34CCC(C)(C)C[C@H]3C3=CCC5[C@@]6(C)CC(O)C(O[C@@H]7OC(CO)C(O)[C@@H](O)[C@@H]7O)[C@@](C)(C(=O)O)C6CC[C@@]5(C)[C@]3(CO)CC4)C2O[C@H]2OC(C)[C@@H](O[C@@H]3OCC(O[C@@H]4OC(CO)C(O)[C@H](O)C4O)[C@@H](O)[C@@H]3O)[C@H](O)C2O)C(O)C(O)C1O` (some centres not stated), the protection from apoptosis was -2.17% (inactive).
With `COc1cc(OC)cc(-c2cc3ccc(F)cc3cn2)c1` the protection from apoptosis was 3.7% (inactive).
For `Nc1nonc1-n1nnc(C(=O)N/N=C/c2ccccc2O)c1CN1CCCC1`, the protection from apoptosis was 77.1% (active).
With `COc1ccc(C(CCNCc2ccccc2F)c2ccc(F)cc2)cc1` (configuration not stated) the protection from apoptosis was 1.89% (inactive).
For `CCN(CC)CCCN=Cc1c(O)n(-c2ccc(C)cc2)c(=O)c2ccccc12`, the protection from apoptosis was -3.92% (inactive).
In the case of `COc1ccc(C2(c3ccc(OC)cc3)NC(=O)N(CC(=O)Nc3cc(C)on3)C2=O)cc1`, the protection from apoptosis is reported as -3.35% (inactive).
In the case of `Cc1occc(=O)c1OCc1ccc(F)cc1`, the protection from apoptosis is reported as -6.87% (inactive).
With `Cc1[nH]n(-c2ccc([N+](=O)[O-])cc2)c(=O)c1C=NCCN1CCN(C(=O)c2ccccc2F)CC1` the protection from apoptosis was 48.6% (inactive).
In the case of `COc1cc(NC(=O)COC(=O)c2cc(S(=O)(=O)N3CCOCC3)ccc2F)cc(OC)c1`, the protection from apoptosis is reported as -2.85% (inactive).
For `Clc1ccc(C[n+]2cc(-c3ccccc3)n3c2CCC3)cc1`, the protection from apoptosis was -17.9% (inactive).
With `COc1ccc(CCNC(=O)CSc2nc3[nH]ncc3c(=O)n2-c2cccc(C(F)(F)F)c2)cc1OC` the protection from apoptosis was 4.86% (inactive).
In the case of `CCOc1ccc(CN2CCCN(C)CC2)cc1`, the protection from apoptosis is reported as -3.58% (inactive).
In the case of `O=c1c([N+](=O)[O-])cc(C(F)(F)F)cn1Cc1cccc(Cl)c1`, the protection from apoptosis is reported as -7.45% (inactive).
For `C/C(=N\NC(=O)c1ccoc1C)c1ccccc1O`, the protection from apoptosis was 79.7% (active).
In the case of `CCOc1cc(N2CCOCC2)c(OCC)cc1NC(=O)c1cc(C)nc2ccccc12`, the protection from apoptosis is reported as 7.08% (inactive).
In the case of `C#CCOCCOCCOCCNc1nc(N2CCN(C(=O)C([C@@H](C)O)n3cc([C@@H](N)CCCCN)nn3)CC2)nc(N2CCN(C(=O)[C@H](CCCCN)n3cc(CN)nn3)CC2)n1` (some centres not stated), the protection from apoptosis is reported as 0.272% (inactive).
In the case of `CN(Cc1cccnc1)C(=O)c1cc(COc2ccc3ncccc3c2)on1`, the protection from apoptosis is reported as 101% (active).
For `CCn1nnc2cc(C(=O)Nc3ccc(C(=O)OC(C)C)cc3)ccc21`, the protection from apoptosis was 1.63% (inactive).
For `COc1ccccc1-c1sc2ccccc2c1C#CC1(O)CCCCC1`, the protection from apoptosis was -12% (inactive).
In the case of `NC(=O)CSc1c[nH]c2ccccc12`, the protection from apoptosis is reported as 0.633% (inactive).
With `O=C(CC1SCCNC1=O)Nc1ccc(Cl)c(Cl)c1` (configuration not stated) the protection from apoptosis was 0.331% (inactive).
For `Cc1ccc(C)c(S(=O)(=O)N2CCN(C(=O)Nc3ccccc3)CC2)c1`, the protection from apoptosis was -4.43% (inactive).
With `COCCN(Cc1ccccc1)C(=O)Cc1ccc(S(=O)(=O)N2CCOCC2)s1` the protection from apoptosis was -6.29% (inactive).
For `Cc1ccc(NC(=O)OCc2cncs2)cc1`, the protection from apoptosis was -4.61% (inactive).
In the case of `COc1ccc2cc1Oc1ccc(cc1)C[C@H]1c3cc(c(OC)cc3CCN1C)Oc1c(O)c(OC)cc3c1[C@H](C2)N(C)CC3`, the protection from apoptosis is reported as 98.5% (active).
For `CCCCCCc1ccc(O)cc1O`, the protection from apoptosis was -5.91% (inactive).
With `Cc1nc(C)c(-c2csc(NCCc3ccccc3)n2)s1` the protection from apoptosis was 78.4% (active).
For `COc1ccc(OCC(=O)NNC(=O)C2CCC2)cc1`, the protection from apoptosis was -4.44% (inactive).
In the case of `O=C(Nc1cn(-c2ccccc2)nc1-c1ccccc1)c1ccccc1`, the protection from apoptosis is reported as 2.47% (inactive).
With `COc1cc(/C=C/C(=O)OCC(=O)NCCCc2ccccc2)ccc1O` the protection from apoptosis was -1.98% (inactive).
In the case of `CCc1sc(C(=O)N2CCN(CC(=O)Nc3cccc(F)c3)CC2)cc1C`, the protection from apoptosis is reported as -5.03% (inactive).
For `CCOc1cc2ccccc2cc1C(=O)Nc1ccccn1`, the protection from apoptosis was -5.78% (inactive).
In the case of `Cc1ccc(C)c(S(=O)(=O)N2CCN(c3ncnc4sccc34)CC2)c1`, the protection from apoptosis is reported as 112% (active).
In the case of `COc1cc(/C=N/NC(=O)c2ccoc2C)ccc1OCCN1CCCCC1`, the protection from apoptosis is reported as -1.12% (inactive).
With `Cc1c(Cl)c([N+](=O)[O-])nn1Cc1ccc(C(=O)N/N=C\c2cc(Cl)ccc2O)o1` the protection from apoptosis was 89.7% (active).
For `NS(=O)(=O)c1ccc(CNC(=O)c2cccc(S(=O)(=O)N3CCc4ccccc43)c2)cc1`, the protection from apoptosis was 1.37% (inactive).
With `O=C(/C(=C/c1cccc(Cl)c1)c1nc2ccccc2[nH]1)c1ccccc1` the protection from apoptosis was 101% (active).
With `Cc1ccc(C(=O)O)cc1NC(=O)c1ccc(Cn2nc(C)c(Cl)c2C)o1` the protection from apoptosis was 1.11% (inactive).
For `COc1ccc(C(=O)NCC2CCCCC2)cc1S(=O)(=O)N1CCCC1`, the protection from apoptosis was -0.303% (inactive).
In the case of `O=S(=O)([N-]c1nc2ccccc2nc1-[n+]1ccc(Cc2ccccc2)cc1)c1ccc(Br)s1`, the protection from apoptosis is reported as 118% (active).
With `Nc1ccc(Nc2ccccc2)cc1` the protection from apoptosis was 78% (active).
With `O=C(CNC(=O)c1ccccc1F)OCC(=O)c1c[nH]c2ccccc12` the protection from apoptosis was -14.7% (inactive).
With `O=C(Nc1ccc(C(F)(F)F)cc1)c1cccc(-n2cnnn2)c1` the protection from apoptosis was 8.03% (inactive).
With `O=C(Nc1cccc(S(=O)(=O)N2CCCC2)c1)c1cncc(Br)c1` the protection from apoptosis was -6.13% (inactive).
For `O=Cc1cn(Cc2ccccc2)nc1-c1cccnc1`, the protection from apoptosis was 0.63% (inactive).
With `O=C(COC(=O)c1ccccn1)NNC(=O)c1ccc(Br)cc1` the protection from apoptosis was -13.1% (inactive).
With `CCCc1nnc(SCC(=O)Nc2ccc(C(=O)OCC)cc2)o1` the protection from apoptosis was 1.98% (inactive).
In the case of `O=C(c1ccccc1)N1CCN(c2ccc([N+](=O)[O-])c(NCc3ccco3)c2)CC1`, the protection from apoptosis is reported as 13.2% (inactive).
For `COc1ccc(Nc2ccc([N+](=O)[O-])cn2)cn1`, the protection from apoptosis was -4.41% (inactive).
With `Cc1cccc(NC(=O)c2ccc(S(=O)(=O)N(C)c3ccccc3)cc2)n1` the protection from apoptosis was -7.09% (inactive).
With `COc1cccc(OCCCN2CCCCCC2)c1` the protection from apoptosis was -3.45% (inactive).
For `NS(=O)(=O)c1ccc2nc(NC(=O)C3=COCCO3)sc2c1`, the protection from apoptosis was -1.35% (inactive).
For `CC(=O)c1c(C)[nH]c(C(=O)COc2ccc3c(C)cc(=O)oc3c2)c1C`, the protection from apoptosis was -1.3% (inactive).
For `Cc1nc(Cl)cc(N/N=C/c2ccccc2)n1`, the protection from apoptosis was 0.482% (inactive).
For `Cc1ccc(C)c(NS(=O)(=O)c2ccc(OCC(=O)NCc3cccnc3)cc2)c1`, the protection from apoptosis was 99.2% (active).
In the case of `Cc1ccc(-c2nn(-c3ccccc3)cc2C(=O)NC2CCC(O)CC2)cc1` (configuration not stated), the protection from apoptosis is reported as 1.53% (inactive).
For `COc1ccccc1CNC(=O)COC(=O)c1cccs1`, the protection from apoptosis was -8.13% (inactive).
In the case of `CC(C)CC(=O)N1CCN(Cc2cccc(Cl)c2)CC1`, the protection from apoptosis is reported as 3.65% (inactive).
In the case of `O=C(COC(=O)COc1ccccc1F)Nc1cccc(S(=O)(=O)N2CCCCC2)c1`, the protection from apoptosis is reported as -4.07% (inactive).
For `COc1ccc(NS(=O)(=O)c2cc(NC(=O)c3ccc(S(=O)(=O)N(C)C)cc3)ccc2N2CCOCC2)cc1`, the protection from apoptosis was 5.26% (inactive).
For `Cn1nccc1C(=O)NC1CCCc2c1cnn2-c1ccccc1F` (configuration not stated), the protection from apoptosis was 111% (active).
For `CCN(CC)c1ccc(/C=N/NC(=O)c2cnccn2)c(O)c1`, the protection from apoptosis was 101% (active).
